POLK inh – inhibitors of human DNA polymerase kappa. Potency, µM (series often up to 107 µM), for inactives: at the highest dose activity, negative = inhibition, usual class: inhibitors. 400,000 compounds, 0.53% hits. Q9UBT6. purified Pol kappa, fluorescent DNA synthesis assay, 10 min. AID 588579; also: % is scaled to controls: 0 for no effect and ±100 for the full control effect
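First, compounds were pin-transferred onto 10 nM Pol kappa. After 15 min at room temperature, substrate was added to 50 nM final. Fluorescence was then measured kinetically at 0 and 10 min.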
Pol beta inh – DNA polymerase beta (human) inhibition; P06746; Pol beta primer extension/strand displacement, fluorescence kinetic; Potency, µM (doses to about 114 µM), inactives show at the top dose activity change, negative = inhibition, hits mostly inhibitors; 340,000 compounds, 1.3% hits; also: % is scaled to controls: 0 for no effect and ±100 for the full control effect
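Homogeneous kinetic assay of primer extension and strand displacement by 10 nM Pol beta, preincubated 15 min at room temperature with compound before 50 nM substrate (final) was added. Read at 0 and 10 min; four-parameter Hill fit.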
POLI inh – inhibitors of human DNA polymerase iota. Q9UNA4. Pol iota fluorescent replication assay, 10 min. Potency, µM (top dose mostly 115 µM), for the others: at the top dose activity, negative = inhibition, actives largely listed as inhibitors. 390,000 compounds, 1% hits
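Fluorescent replication assay read twice, at 0 min and 10 min after adding 50 nM (final) substrate. Enzyme (10 nM) and compounds were first incubated 15 min at room temperature; enzyme-free buffer wells were negative controls.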
Pol eta inh – inhibitors of human DNA polymerase eta. Q9Y253. Potency, µM (top dose mostly 114 µM), for the others: at the top dose activity change, negative = inhibition, most hits filed as inhibitors. 390,000 compounds, 1.2% hits. recombinant Pol eta, fluorescent DNA replication assay. AID 588591; also: % is scaled to controls: 0 for no effect and ±100 for the full control effect
Target sequence (Q9Y253 whole entry, looked up): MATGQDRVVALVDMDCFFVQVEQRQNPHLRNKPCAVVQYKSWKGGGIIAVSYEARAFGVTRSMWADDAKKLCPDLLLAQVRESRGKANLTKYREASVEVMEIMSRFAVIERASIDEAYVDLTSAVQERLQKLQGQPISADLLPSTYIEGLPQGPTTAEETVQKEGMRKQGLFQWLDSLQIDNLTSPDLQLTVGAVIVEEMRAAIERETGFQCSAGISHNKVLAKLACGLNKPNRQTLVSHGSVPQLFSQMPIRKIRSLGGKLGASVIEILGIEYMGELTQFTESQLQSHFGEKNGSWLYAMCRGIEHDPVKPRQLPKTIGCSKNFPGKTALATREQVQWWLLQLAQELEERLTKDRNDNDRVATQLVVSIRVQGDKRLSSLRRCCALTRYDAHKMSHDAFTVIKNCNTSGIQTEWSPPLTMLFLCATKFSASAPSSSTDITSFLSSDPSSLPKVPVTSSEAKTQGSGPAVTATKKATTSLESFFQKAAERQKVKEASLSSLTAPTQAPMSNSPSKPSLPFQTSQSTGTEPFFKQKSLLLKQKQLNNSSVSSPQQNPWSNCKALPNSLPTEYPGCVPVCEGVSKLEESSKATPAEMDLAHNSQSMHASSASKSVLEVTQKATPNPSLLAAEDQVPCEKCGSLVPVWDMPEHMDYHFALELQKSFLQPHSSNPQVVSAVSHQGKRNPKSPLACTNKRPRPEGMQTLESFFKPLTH
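Pol eta (10 nM) was preincubated with compounds for 15 min at room temperature, after which fluorescent replication substrate (50 nM final) was added to start the reaction. Fluorescence was read kinetically at 0 and 10 min.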
FEN1 inh – human FEN1 inhibition; P39748; Recombinant FEN1 flap cleavage, fluorescence, 15 min; Potency, µM (series often up to 114 µM), inactives show top-dose activity change, negative = inhibition, actives largely listed as inhibitors; 390,000 compounds, 0.35% hits; AID 588795; also: % is scaled to controls: 0 for no effect and ±100 for the full control effect; nearly all actives have a fitted effect of over 65% in size
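Potency values derive from four-parameter Hill fits of normalized qHTS data. The reaction used 10 nM FEN1 preincubated 15 min at room temperature with compound, then 50 nM DNA substrate, read at 0 and 15 min.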
WRN inhibitor – blocks human WRN helicase; Q14191; WRN helicase unwinding, fluorescent forked duplex, kinetic; Potency, µM (doses to about 114 µM), for inactives: at the highest dose activity change, negative = inhibition, usual class: inhibitors; 360,000 compounds, 0.46% hits; also: % is scaled to controls: 0 for no effect and ±100 for the full control effect; nearly all actives have a fitted effect of over 55% in size
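WRN at 20 nM final preincubated with compound 15 min at room temperature; reaction started with 100 nM fluorophore/quencher forked duplex oligonucleotide and 2 mM ATP final. Unwinding followed kinetically by red fluorescence (ex 525, em 598 nm).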
* marks the source's active call; other numbers are inactive results; ? = inconclusive; . = no result shown; [ ] = another dose, or the depositor's remark. A selection: hits, their analogues and other compounds. The true share with any hit is near 2.4%. Calls follow the shape of the dose curve; as a rule, active = well fitted curve in the direction sought with a large enough effect; inconclusive = small, poorly fitted or top-dose-only effect, or another doubt; inactive = no such curve, though single readings can be large; an effect the other way counts as inactive or inconclusive. Potency is read from the fitted curve at half-maximal effect.

SMILES | POLK inh | Pol beta inh | POLI inh | Pol eta inh | FEN1 inh | WRN inhibitor
OCC1O[C@H]([S-])[C@H](O)[C@@H](O)[C@@H]1O.[Au+] (some centres not stated) | 5.3µM* | . | . | . | . | .
O=C(O)c1ccc(NC(=O)C2CC=CCC2C(=O)O)cc1 (configuration not stated) | -5% | -15% | 8% | -7% | -1% | -30%[57.1 µM]
CC(=O)Nc1c(O)nc(SCC(=O)Nc2nnc(CC(C)C)s2)[nH]c1=O | -1% | 4% | 3% | 9% | -2% | 4%
O=C(/C=C/c1ccccc1)Nc1cccc(S(=O)(=O)Nc2ccccc2F)c1 | -19% | -27% | -6% | -9% | -18% | 40µM*
Fc1ccc(Br)cc1C1C=C(c2ccc(Br)s2)Nc2ncnn21 (configuration not stated) | -9% | 10µM* | ? | 28µM* | 9% | -33%
CCC(=O)N(CCC(c1ccc(C)cc1)c1ccco1)Cc1ccco1 (configuration not stated) | ? | 25µM* | 45µM* | ? | -20% | ?
CCOc1ccc(NC(=O)CN(C)C(=O)Cc2c(C)nc3ccccc3c2C)cc1OCC | -18% | 22µM* | -18% | ? | -1% | -28%
Cn1cc(-c2cc3n(n2)CCC(=O)N3CCCC(=O)NCc2ccc(Cl)cc2)c2ccccc21 | 3%[60.1 µM] | 17% | -22% | -1% | -12% | .
CCCCS(=O)(=O)/C=C\C1C2C=CC(C2)C1S(=O)(=O)CCCC (configuration not stated) | -10% | -20% | 5% | -6% | 9% | 9%
Cc1nc2ccc(N)cc2c(=O)n1Cc1ccc(Cl)cc1 | -17% | -8% | 12% | 4% | 2% | -17%
Cc1ccc2onc(CC(=O)N3CCN(c4ccc(F)cc4)CC3)c2c1 | -5% | 3% | -11% | -6% | -14% | .
O=C(NC(=S)Nc1c(Cl)ccc2nsnc12)c1ccco1 | -24% | 10% | 25µM* | -4% | -13% | -18%
COc1ccc(OCc2nc3c4c(-c5ccccc5)c(-c5ccccc5)oc4ncn3n2)cc1 | -1% | 55% | -17% | -17% | -3% | .
O=S(=O)(O)c1ccc(NN=Cc2ccccc2O)cc1 | -5% | . | ? | 32µM* | -2% | -9%[11.6 µM]
COc1cc(N)c(C(=O)c2nccc3cc(OC)c(OC)cc23)cc1OC | 3% | 44% | 234% | 11% | 8% | -31%
Oc1ccc(Br)cc1C1C=C(c2ccc3c(c2)OCO3)NC(c2ccc(F)c(Br)c2)N1 (configuration not stated) | 4% | . | 13µM* | . | -7% | .
O=C(Cc1ccc(Cl)cc1)Nc1cccc(C(=O)Nc2ccccc2C(=O)O)c1 | -30% | 6% | 79% | ? | 0% | 89µM*
CCCCCCCCCC[n+]1ccc(/C=C/c2c[nH]c3ccccc23)c2ccccc21 | ? | . | ? | . | 45µM* | .
Cc1c(Cl)cccc1NC(=O)CNc1cccc(S(=O)(=O)N(C)C)c1 | -6% | 79µM* | 11% | -11% | 2% | -5%
O=C(O)c1cccc2c1C(=O)c1ccc(-c3ccc(F)cc3OCc3ccccc3)cc1S2(=O)=O | -33% | . | ? | 79µM* | -15% | 2%[11.6 µM]
COc1cccc(/C=C2/CN(C)CC3=C2OC(N)=C(C#N)C3c2cccc(OC)c2)c1 (configuration not stated) | -15% | 3% | -20% | -20% | ? | 79µM*
Cc1cccc(CCNC(=O)C2CCCN(S(=O)(=O)c3ccc4c(c3)oc(=O)n4C)C2)c1 (configuration not stated) | -5% | 0% | 11% | -16% | 0% | .
CC1=NNC(=O)/C1=C\c1cn(-c2ccccc2)nc1-c1cccs1 | -9% | 18% | ? | -16% | -24% | -9%
CCOC(=O)CSc1nc2sc(C(=O)O)c(C)c2c(=O)[nH]1 | 2% | -1% | 14% | -20% | -2% | 0%
CC1(C(=O)Nc2ccc(Cl)c(Cl)c2)CCN1CCc1ccccc1 (configuration not stated) | . | . | . | . | . | -3%
SMILES | POLK inh | Pol beta inh | POLI inh | Pol eta inh | FEN1 inh | WRN inhibitor
O=S(=O)(Nc1c(O)ccc2ccccc12)c1cccc2ccccc12 | -5% | . | 92% | -10% | ? | 22µM*
O=C(Nc1ncnc2sc3c(c12)CCCC3)c1ccncc1 | 9% | 8% | 36% | -20% | -2% | 1%
COc1cc(/C=C2\SC(=S)N(NC(=O)c3ccc(O)cc3)C2=O)ccc1O | ? | 13µM* | 50µM* | ? | ? | 28µM*
O=C(OCc1cn([C@@H]2CN(C(=O)c3cccs3)[C@@H](c3ccccc3)C[C@H]2O)nn1)c1ccccc1 | . | . | . | -12% | . | -7%
O=C(NCc1cccc(C(F)(F)F)c1)c1ccc2nc([C@H]3C[C@H](O)[C@@H](CO)O3)[nH]c2c1 | . | . | . | . | . | -3%
C#CCOCCOCCOCCNc1nc(N2CCN(C(=O)Cn3cc(CCCN=C(N)N)nn3)CC2)nc(N2CCN(C(=O)Cn3cc(CCCN=C(N)N)nn3)CC2)n1 | . | 1.6µM* | . | . | . | .
CC1CN(c2ccccc2)c2nc3c(c(=O)[nH]c(=O)n3C)n2C1 (configuration not stated) | -8% | 31% | 1% | -8% | -6% | 14%
Cc1ccc(NC(=O)c2oc3ccccc3c2NC(=O)Cc2ccccc2)cc1 | -2% | 33% | 33% | -14% | 9% | .
Cc1[nH]n(-c2ccccc2)c(=O)c1C(C[N+](=O)[O-])c1ccccc1Cl (configuration not stated) | -9% | -28% | -11% | -10% | -7% | -27%
O=c1c2c([N+](=O)[O-])cc([N+](=O)[O-])cc2sn1-c1ccc(Br)cc1 | -8% | 15% | 1% | -8% | -9% | 79µM*
COc1ccccc1CNc1nc(-c2ccco2)nn1S(=O)(=O)c1ccc2ccccc2c1 | -21% | 8% | 12% | -2% | -3% | .
CCc1ccccc1NC(=O)C(=O)NCCc1sc(-c2cccc(F)c2)nc1C | -13%[60.1 µM] | 0% | 68% | -7% | 2% | .
Cc1ccc(NC(=O)/C(C#N)=C/c2ccc(C)o2)cc1 | -10% | -6% | -2% | . | 2% | .
Cc1cc2cc3c(cc2nc1SCC(=O)N1CCN(C(=O)c2ccco2)CC1)OCO3 | -24% | ? | 71µM* | 5% | -19% | -15%[57.1 µM]
O=C1C(=Cc2ccc(Br)o2)C(=O)c2ccccc21 | ? | 1.4µM* | 1.1µM* | 0.79µM* | 14µM* | 8.9µM*
COc1cccc(/C=C2/Sc3ccc(C(=O)NCCN4CCCCCC4)cc3NC2=O)c1 | 6% | -3% | -14% | -14% | 50µM* | 3%[11.6 µM]
